Screens: PubChem, National Center for Advancing Translational Sciences (NCATS)
TDP1 cell CPT = DT40-hTDP1 cell growth loss with CPT. chicken DT40 Tdp1-/-;hTDP1 cells + 20 nM CPT, ATP luminescence, 48 h. Potency, µM (titrated, usually from 46.2 µM), usual class: inhibitors. 420,000 tested, 12% active; note: nearly all actives have a fitted effect of over 55% in size
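Cell growth measured by CellTiter-Glo luminescence after a minimum 48 h, 37 C compound exposure with 20 nM CPT in Tdp1-knockout DT40 cells stably expressing hTDP1, seeded 400/well; qHTS titration format.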
ASM inhibitor = blocks human secretory acid sphingomyelinase. P17405. placental ASM, HMU-PC fluorogenic substrate, 60 min. Potency, µM (top dose mostly 57.5 µM), usual class: inhibitors. 340,000 tested, 0.006% active
Target sequence (P17405 47-631 limits assumed): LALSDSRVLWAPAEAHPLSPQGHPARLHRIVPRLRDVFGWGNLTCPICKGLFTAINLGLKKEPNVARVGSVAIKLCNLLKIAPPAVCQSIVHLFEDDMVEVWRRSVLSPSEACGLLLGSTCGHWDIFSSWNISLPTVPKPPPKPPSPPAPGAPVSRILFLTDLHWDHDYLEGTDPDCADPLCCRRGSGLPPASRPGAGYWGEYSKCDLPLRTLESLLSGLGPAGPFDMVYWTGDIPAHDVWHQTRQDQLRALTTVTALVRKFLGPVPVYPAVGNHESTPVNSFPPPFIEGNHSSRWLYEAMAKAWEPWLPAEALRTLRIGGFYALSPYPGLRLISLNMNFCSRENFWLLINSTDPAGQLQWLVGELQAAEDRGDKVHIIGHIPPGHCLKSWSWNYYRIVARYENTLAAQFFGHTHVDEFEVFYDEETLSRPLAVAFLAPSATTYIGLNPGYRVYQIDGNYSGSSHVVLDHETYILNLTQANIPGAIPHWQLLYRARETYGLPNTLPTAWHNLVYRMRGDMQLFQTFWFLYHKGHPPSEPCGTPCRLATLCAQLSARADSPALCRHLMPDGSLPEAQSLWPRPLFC
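Steps: dispense placental human ASM, pin compound, wait 10 min at room temperature, add HMU-PC0 substrate at 9 uM final, incubate 60 min at 37 °C, add stop solution raising pH to 10, read fluorescence.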
HepG2 tox = counter-screen for TGF-b inhibitors: cytotoxicity in HepG2 cells. HepG2 CAGA-GFP viability, ATP luminescence, 18 h. 410,000 tested, 0.76% active. AID 588856. Potency, µM (highest dose often 46.1 µM), most hits filed as cytotoxic
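CellTiter-Glo luminescence gave cytotoxicity after 18 hours at 37 degrees C. The cells were HepG2 CAGA-GFP in 1% FBS DMEM, stimulated with 500 pg/mL TGF-beta after compound addition. %Activity was normalised to no-cell wells (complete cell-killing) and DMSO (no toxicity), and curves were fitted and classified.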
IL-1B inflam inh = inhibitors of inflammasome signaling (IL-1 beta secretion). THP-1 LPS/ATP IL-1B secretion, AlphaLISA, 16 h; stronger effect = lower value. AID 743279. 360,000 tested, 4.7% active. activity change, % at 57.5 µM; in the data active = activity change below about -50%; inconclusive = mostly about -30% to -49%
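Secreted IL-1B measured by AlphaLISA bead assay after 16 h compound exposure of THP-1 cells; compounds (final up to 57.5 uM) added 1 h before LPS (250 ng/mL) and ATP (1.25 mM) stimulation; lower signal means less secretion.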
TGFb SMAD3 inh = TGF-b pathway inhibition. AID 588855. HepG2 CAGA-GFP TGF-b/SMAD3 reporter, GFP fluorescence, 18 h; TGF-beta stimulated, 500 pg/mL final. 410,000 tested, 1.2% active. Potency, µM (series often up to 46.1 µM), hits mostly inhibitors; note: nearly all actives have a fitted effect of over 65% in size
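HEPG2 CAGA-GFP cells (1000/well, DMEM with 1% FBS) were pre-incubated 2 h at 37 degrees C, given compound by pin tool, then stimulated with TGF-beta at 500 pg/mL final for 18 h before per-cell GFP fluorescence imaging.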
DT40 TDP1 no CPT = qHTS for Inhibitors of human tyrosyl-DNA phosphodiesterase 1 (TDP1): qHTS in cells in absence of CPT; DT40 Tdp1-/- hTDP1 cells, no CPT, ATP luminescence, 48 h; Potency, µM (doses to about 46.2 µM), actives largely listed as inhibitors; 420,000 tested, 15% active; AID 686978, 2013; note: nearly all actives have a fitted effect of over 55% in size
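Compound effects on proliferation are scored in DT40 Tdp1-/-;hTDP1 cells in the absence of CPT. ATP levels (CellTiter-Glo luminescence) are recorded after a ≥48 hr, 37 °C incubation.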
Numbers stand for hits. A selection: hits, their analogues and other compounds. The true share with any hit is near 19%. Unless noted, calls come from the whole dose curve; as a rule, active = well fitted curve in the direction sought with a large enough effect; inconclusive = small, poorly fitted or top-dose-only effect, or another doubt; inactive = no such curve, though single readings can be large; an effect the other way counts as inactive or inconclusive.

For CCOC(=O)NNc1ccc(N(CC)CC(C)O)nn1 (stereo unspecified) the results were TDP1 cell CPT inactive and DT40 TDP1 no CPT inactive.
`COc1ccc(CN2C(=O)C(CC(=O)NCc3cccc4ccccc34)CC(C(=O)N(C(C)C)C(C)C)=C2C)cc1` (stereo unspecified) gave TDP1 cell CPT inconclusive, HepG2 tox inactive, IL-1B inflam inh -70, TGFb SMAD3 inh inconclusive and DT40 TDP1 no CPT inconclusive.
Clc1ccc2nc(-c3ccccc3)c(Cc3ccccc3)n2c1 was read as TDP1 cell CPT inconclusive, HepG2 tox inactive, IL-1B inflam inh inactive, TGFb SMAD3 inh inactive and DT40 TDP1 no CPT 18µM.
COc1cccc(-c2nc(CS(=O)(=O)CC(=O)N3CCOCC3)c(C)o2)c1 was read as TDP1 cell CPT inactive, ASM inhibitor inactive, HepG2 tox inactive, IL-1B inflam inh inactive, TGFb SMAD3 inh inactive and DT40 TDP1 no CPT inactive.
Cc1cccc(N(C(=O)c2csnn2)C(C(=O)NC2CCCCC2)c2ccncc2)c1 (stereo unspecified) was read as TDP1 cell CPT inactive, ASM inhibitor inactive, HepG2 tox inactive, IL-1B inflam inh inactive, TGFb SMAD3 inh inactive and DT40 TDP1 no CPT inactive.
CCC(C)c1ccc(NC(=O)N2CCOCC2)cc1 (stereo unspecified) was read as TDP1 cell CPT inactive, ASM inhibitor inactive, HepG2 tox inactive, IL-1B inflam inh inactive, TGFb SMAD3 inh inactive and DT40 TDP1 no CPT inactive.
Screening Cc1ccc(NC(=O)c2cc(S(=O)(=O)NC3CCCCC3)ccc2F)cc1Cl returned TDP1 cell CPT 23µM, HepG2 tox 10µM, TGFb SMAD3 inh 10µM and DT40 TDP1 no CPT 21µM.
`O=C(N/N=C\c1ccc(Cl)s1)C1COc2ccccc2O1` (stereo unspecified) gave TDP1 cell CPT inconclusive, ASM inhibitor inactive, HepG2 tox inactive, IL-1B inflam inh inactive, TGFb SMAD3 inh inactive and DT40 TDP1 no CPT 9.2µM.
Screening COC(=O)C1=C(C)N(c2ccc(C)c(C)c2)/C(=C/c2cccs2)C1=O returned TDP1 cell CPT 16µM, ASM inhibitor inactive, HepG2 tox inactive, IL-1B inflam inh inactive, TGFb SMAD3 inh inactive and DT40 TDP1 no CPT 16µM.
Screening C[C@H](CCC(=O)NCCS(=O)(=O)O)C1CC[C@H]2C3CC[C@@H]4C[C@H](O)CC[C@]4(C)C3C[C@H](O)[C@]12C (stereo partly specified) returned TDP1 cell CPT inactive and DT40 TDP1 no CPT inactive.
COc1ccc(N2CCN(Cc3nc4scc(-c5ccccc5)c4c(=O)[nH]3)CC2)cc1 was read as TDP1 cell CPT inconclusive, ASM inhibitor inactive, HepG2 tox inactive, IL-1B inflam inh inactive, TGFb SMAD3 inh inactive and DT40 TDP1 no CPT inactive.
For O=[N+]([O-])c1cccc(S(=O)(=O)NCc2ccncc2)c1 the results were TDP1 cell CPT 2.3µM, ASM inhibitor inactive, HepG2 tox inactive, IL-1B inflam inh inactive, TGFb SMAD3 inh inactive and DT40 TDP1 no CPT 2.3µM.
O=C1Nc2ccccc2/C1=N\N=C\c1ccc(O)c(O)c1 was read as TDP1 cell CPT inconclusive, ASM inhibitor inactive, HepG2 tox inactive, IL-1B inflam inh -71, TGFb SMAD3 inh inactive and DT40 TDP1 no CPT inconclusive.
`O=C(NCCOc1ccccc1F)C1CCC(=O)N(CCc2cccc(F)c2)C1` (stereo unspecified) gave TDP1 cell CPT inconclusive, ASM inhibitor inactive, HepG2 tox inactive, IL-1B inflam inh inactive, TGFb SMAD3 inh inactive and DT40 TDP1 no CPT inactive.
`CCCn1c2ccccc2c2cnn(CC(=O)NCCCN3CCN(c4ccccc4)CC3)c(=O)c21` gave TDP1 cell CPT inconclusive, ASM inhibitor inactive, HepG2 tox inactive, IL-1B inflam inh inconclusive, TGFb SMAD3 inh inconclusive and DT40 TDP1 no CPT 21µM.
Cc1cccc(C)c1OCC(=O)Nc1ccc(NC(=O)c2ccco2)cc1 was read as TDP1 cell CPT 26µM, ASM inhibitor inactive, HepG2 tox inactive, IL-1B inflam inh inactive, TGFb SMAD3 inh inactive and DT40 TDP1 no CPT 21µM.
For NC(=O)c1c(-c2ccc(Cl)cc2Cl)csc1NC(=O)Cc1ccccc1 the results were TDP1 cell CPT 8.2µM, ASM inhibitor inactive, HepG2 tox inactive, IL-1B inflam inh inactive, TGFb SMAD3 inh inactive and DT40 TDP1 no CPT 9.2µM.
Screening CCCCCCCCCCCCCCCC[n+]1cccc2ccccc21 returned TDP1 cell CPT 0.41µM, ASM inhibitor inconclusive, HepG2 tox 11µM, IL-1B inflam inh -102, TGFb SMAD3 inh 6.3µM and DT40 TDP1 no CPT 0.23µM.
